Assay outcomes as filed in PubChem BioAssay.
TbPYK inhibitor – qHTS of Trypanosoma Brucei Inhibitors; Potency, µM (doses to about 76.8 µM), for inactives: at the top dose activity, negative = inhibition, hits mostly inhibitors; TbPYK enzyme, Kinase-Glo Plus ATP luminescence, 45 min; 410,000 compounds, 0.12% hits; AID 624173, 2012; also: potency is read from the fitted curve at half-maximal effect; nearly all actives have a fitted effect of over 50% in size
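ADP (130 uM final) triggers the TbPYK reaction after compound addition; incubation is 45 min at room temperature. Kinase-Glo Plus is then added and luminescence imaged. Normalized data are fitted to concentration-effect curves.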
Sm TGR block – qHTS Assay for the Inhibitors of Schistosoma Mansoni Peroxiredoxins; purified TGR, DTNB reduction, TNB absorbance 405 nm; Potency, µM (series often up to 114 µM), without a hit: at the top dose activity change, negative = inhibition, usual class: inhibitors; 360,000 compounds, 3% hits; also: potency is read from the fitted curve at half-maximal effect; nearly all actives have a fitted effect of over 60% in size
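Kinetic colorimetric format: TGR-catalysed, NADPH-driven DTNB reduction monitored via TNB absorbance. Enzyme dispensed at 20 nM; compound exposure 15 min at room temperature before reaction start.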
FBPA Giardia inh – qHTS Assay for Inhibitors of Fructose-1,6-bisphosphate Aldolase from Giardia Lamblia | AID 2451, 2010 | A8B2U2 | purified Giardia FBPA | Potency, µM (series often up to 59.6 µM), inactives show at the highest dose activity, negative = inhibition, usual class: inhibitors | 290,000 compounds, 0.71% hits; also: potency is read from the fitted curve at half-maximal effect; nearly all actives have a fitted effect of over 55% in size
Target sequence (A8B2U2 whole entry, looked up): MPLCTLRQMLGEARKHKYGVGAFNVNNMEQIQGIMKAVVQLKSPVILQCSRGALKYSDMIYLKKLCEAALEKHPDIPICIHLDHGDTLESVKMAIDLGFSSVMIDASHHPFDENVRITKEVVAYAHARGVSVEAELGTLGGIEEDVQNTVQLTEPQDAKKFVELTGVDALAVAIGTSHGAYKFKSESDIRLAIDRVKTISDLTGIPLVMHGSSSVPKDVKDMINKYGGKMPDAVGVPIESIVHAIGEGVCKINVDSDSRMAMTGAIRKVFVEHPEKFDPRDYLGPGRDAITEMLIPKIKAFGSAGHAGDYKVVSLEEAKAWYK
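Giardia FBPA (40 nM reagent) was preincubated 10 min at RT with compound (up to 57.5 uM final), then substrate plus GAPDH/TPI/NAD/arsenate coupling system with diaphorase/resazurin was added; resorufin fluorescence (525/598 nm) was read after 20 min.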
FMDV inh – High Throughput Screening for Foot and Mouth Disease Virus Antivirals; FMDV antiviral cell-based qHTS; Potency, µM (top dose mostly 57.9 µM), inactives show at the highest dose activity change, negative = inhibition, actives largely listed as inhibitors; 410,000 compounds, 1.2% hits; AID 1159524, 2015; calls by dose curve; tested in HEK293T cells; also: read-out not given here; potency is read from the fitted curve at half-maximal effect; nearly all actives have a fitted effect of over 45% in size
HCMV inh – qHTS Assay for inhibitors of the human cytomegalovirus (HCMV) | HFF cells, HCMV-luciferase reporter, 72 h; active compounds read low | activity change, negative = inhibition, % at 57.5 µM | 410,000 compounds, 4.5% hits | AID 1259415, 2018; in the data active = activity change below about -60%; inconclusive = no clear call, values can overlap the other calls; inactive = above about -39%
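Steps: HFFs plated, 16 h 37C; compounds added; HCMV-luciferase added to MOI 1 PFU/cell; 72 h 37C; OneGlo reagent, 5 min room temperature; luminescence read, normalized to controls.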
RE007 growth inh – qHTS Assay for Inhibitors of the HIV-1 protein Vpr; Potency, µM (highest dose often 92.2 µM), for inactives: at the highest dose activity change, negative = less growth, most hits filed as inhibitors; S. pombe RE007 Vpr strain, BacTiter-Glo ATP luminescence, 24 h; AID 651644, 2012; 360,000 compounds, 0.21% hits; active = well fitted falling curve with a large enough effect; inconclusive = small, poorly fitted or top-dose-only effect; inactive = no such curve, though single readings can be large or run the other way; also: potency is read from the fitted curve at half-maximal effect; nearly all actives have a fitted effect of over 50% in size
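Fission yeast strain RE007, carrying one chromosomally integrated HIV-1 vpr copy, was seeded at OD 0.01 in PMG+AL medium with 23 nL pinned compound. After 24 h at 30 °C and 99% humidity, viability was read by BacTiter-Glo luminescence.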
Active calls of the source: *; ? = inconclusive; / = no result shown; [ ] = remark or other dose. Sampled rows, rich in hits. Any-hit rate of the full collection: about 7.7%. Unless noted, calls follow the shape of the dose curve; as a rule, active = well fitted curve in the direction sought with a large enough effect; inconclusive = small, poorly fitted or top-dose-only effect, or another doubt; inactive = no such curve, though single readings can be large; an effect the other way counts as inactive or inconclusive. % is scaled to controls: 0 for no effect and ±100 for the full control effect.

SMILES	TbPYK inhibitor	Sm TGR block	FBPA Giardia inh	FMDV inh	HCMV inh	RE007 growth inh
Cc1ccc(Nc2c(-c3c[nH]c4ccccc34)nc3ccccn23)cc1	-4%	2%	/	49%	56	/
COc1ccc(NC(=O)C(c2ccccn2)N(C(C)=O)c2ccc(C)cc2)cc1 (stereo not given)	4%	-4%	-11%	18%	93	-6%
CCN1CCN(Cc2c(O)ccc3c2O/C(=C\C=C\c2ccccc2)C3=O)CC1	-10%	35µM*	17%	-12%	?	2%
COc1cc(C(=O)Nc2ccc(C)cc2)c2ccccc2n1	-6%	-11%	0%	-5%	-60*	3%
O=C(NCC1(c2ccccc2)CCCC1)C(=O)NCC1(c2ccccc2)CCCC1	1%	40µM*	2%	-3%	20	-3%
Cc1cccc(C(=O)Nc2nc(-c3nnn(-c4cc(C)ccc4C)c3C)ns2)c1	0%	4%	/	?	-62*	/
Cc1cccc(-n2ncc3c2CCCC3NC(=O)CCN2CCCO2)c1C (stereo not given)	-3%	-30%	/	0%	-76*	4%
O=S(=O)(NCc1ccc(F)cc1)c1ccc(N2CCCCS2(=O)=O)cc1	-4%	-13%	/	-11%	-28	/
Cc1ccc(C(=O)N2CCN(c3ccccc3)CC2)cc1NC(=O)c1ccco1	-5%	-24%	/	-23%	/	8%
O=C(c1ccc2c(c1)N(Cc1ccc(F)cc1Cl)C(=O)c1ccccc1S2)N1CCC2(CC1)OCCO2	6%	2%	/	-4%	-68*	/
Cc1nn(C)c2c1c(C(F)(F)F)cc(=O)n2CC(=O)Nc1ccc(F)cc1F	5%	0%	/	-14%	9	/
Cn1c(=O)c2c(ncn2CC(=O)Nc2ccccc2Sc2ccccc2)n(C)c1=O	-9%	-6%	-1%	/	-76*	-8%
Cc1[nH]n(-c2ccc([N+](=O)[O-])cc2)c(=O)c1C=NCCN1CCN(C(=O)c2ccc(Br)cc2)CC1	-6%	-1%	6%	?	34	7.1µM*
O=S(=O)(Nc1ccccn1)c1ccc(Cl)cc1	-14%	4%	5%	80%	17	11%
CCN(CC)c1cc(C)c2cc(NC(=O)c3cccc(OC)c3OC)ccc2n1	2%	-1%	/	-25%	?	/
O=C(Nc1nc2cc3c(cc2s1)OCCO3)c1ccco1	-18%	-35%	/	?	-92*	?
COC(=O)c1ccc(NC(=S)NC2CC(C)(C)NC(C)(C)C2)cc1	-1%	-14%	2%	-15%	-30	1%
CC(NC(=S)Nc1ccc(F)cc1)c1ccccc1 (stereo not given)	1%	-16%	-3%	-2%	?	-9%
COc1ccc(Cl)cc1-c1cc(C(=O)Nc2ccc(C)c(NS(C)(=O)=O)c2)[nH]n1	2%	/	/	32µM*	?	8%
COc1cc(CN2CCCCCC2)cc(OC)c1	5%	100µM*	-26%	-9%	35	-7%
O=C1c2sc3nc4n(c(=O)c3c2CCC1Br)CCCCC4 (stereo not given)	?	?	20µM*	-41%	59	2%
CN1C(=O)C(C)(C(Nc2ccccc2)c2ccccc2)c2ccccc21 (stereo not given)	/	/	/	/	20	/
COc1ccc(NC(=O)CCS(=O)(=O)c2nc(-c3cccs3)cc(C(F)(F)F)n2)cc1	-7%	20µM*	/	?	-101*	/
COC(=O)c1ccc(NC(=S)NC2CC2)cc1	4%	16µM*	2%	21%	25	4%
CCCCN(C)C(=O)c1ccc(Nc2nc(C(N)CCc3ccccc3)cs2)nc1 (stereo not given)	4%	/	/	8%	15	28%
